Data as given in the supplement of paper PMC11732987, “Enantioselective OTUD7B fragment discovery through chemoproteomics screening and high-throughput optimisation” (Communications Chemistry, 2025).

Tests used:
Assay in all cases: log2 ratio of Biotin-Ahx-Ub-VS probe labelling (fragment/DMSO); higher = less target engagement (more negative = stronger competition), active = hit call of the paper (q ≤ 0.05, log2 ratio ≤ -1)
Settings in all cases: compound concentration: 200 uM; treatment time: 3 h
USP19 = biological target: T1, USP19 (UniProt O94966)
T1 sequence (whole entry): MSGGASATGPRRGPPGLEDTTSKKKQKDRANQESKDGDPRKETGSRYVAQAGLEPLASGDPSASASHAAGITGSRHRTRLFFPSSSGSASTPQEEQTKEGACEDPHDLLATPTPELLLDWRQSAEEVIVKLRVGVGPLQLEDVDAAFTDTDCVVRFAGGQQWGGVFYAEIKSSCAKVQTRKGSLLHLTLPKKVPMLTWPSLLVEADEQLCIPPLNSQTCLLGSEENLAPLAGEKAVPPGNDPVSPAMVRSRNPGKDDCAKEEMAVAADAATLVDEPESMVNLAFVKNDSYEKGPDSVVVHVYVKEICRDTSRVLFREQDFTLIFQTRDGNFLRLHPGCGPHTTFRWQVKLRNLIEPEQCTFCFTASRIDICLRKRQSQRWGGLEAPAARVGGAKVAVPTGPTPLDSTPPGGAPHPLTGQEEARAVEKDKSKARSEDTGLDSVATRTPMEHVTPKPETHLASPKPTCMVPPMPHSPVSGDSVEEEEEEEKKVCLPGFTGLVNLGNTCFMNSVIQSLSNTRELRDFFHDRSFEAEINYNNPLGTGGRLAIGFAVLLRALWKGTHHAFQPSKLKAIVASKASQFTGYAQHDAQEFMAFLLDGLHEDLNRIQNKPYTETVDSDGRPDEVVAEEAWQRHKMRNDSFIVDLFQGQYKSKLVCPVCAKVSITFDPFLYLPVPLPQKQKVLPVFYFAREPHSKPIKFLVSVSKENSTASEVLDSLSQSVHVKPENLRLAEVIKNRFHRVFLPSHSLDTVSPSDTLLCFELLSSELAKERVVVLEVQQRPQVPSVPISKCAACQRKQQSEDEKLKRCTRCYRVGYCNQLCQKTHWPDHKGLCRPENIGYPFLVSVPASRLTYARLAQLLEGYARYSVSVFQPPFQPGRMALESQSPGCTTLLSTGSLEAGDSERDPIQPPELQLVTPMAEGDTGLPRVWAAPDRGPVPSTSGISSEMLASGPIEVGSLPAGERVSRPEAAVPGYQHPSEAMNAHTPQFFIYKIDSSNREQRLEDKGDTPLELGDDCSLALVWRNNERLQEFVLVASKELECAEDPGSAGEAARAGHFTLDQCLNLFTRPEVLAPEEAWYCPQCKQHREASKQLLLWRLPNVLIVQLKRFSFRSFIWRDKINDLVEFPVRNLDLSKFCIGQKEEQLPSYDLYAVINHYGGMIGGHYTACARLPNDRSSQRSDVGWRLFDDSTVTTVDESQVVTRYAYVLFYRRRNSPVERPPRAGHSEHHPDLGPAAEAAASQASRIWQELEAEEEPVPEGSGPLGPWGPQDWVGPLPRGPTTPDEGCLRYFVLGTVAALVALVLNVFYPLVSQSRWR
In short: (§1)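 The table lists average log2 ratios of fragment over vehicle, from an unpaired t-test on global-median-normalised Spectronaut label-free quantities. Proteins with ≥2 unique peptides were used. Samples were HEK293T lysate (495 µg) treated in triplicate with fragment at 200 µM or vehicle for 3 h, then with Biotin-Ahx-Ub-VS (0.5 µM final) for 1 h, with labelled DUBs NeutrAvidin-enriched and run by diaPASEF LC-MS/MS.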

USP22 = biological target: T2, USP22 (UniProt Q9UPT9)
T2 sequence (whole entry): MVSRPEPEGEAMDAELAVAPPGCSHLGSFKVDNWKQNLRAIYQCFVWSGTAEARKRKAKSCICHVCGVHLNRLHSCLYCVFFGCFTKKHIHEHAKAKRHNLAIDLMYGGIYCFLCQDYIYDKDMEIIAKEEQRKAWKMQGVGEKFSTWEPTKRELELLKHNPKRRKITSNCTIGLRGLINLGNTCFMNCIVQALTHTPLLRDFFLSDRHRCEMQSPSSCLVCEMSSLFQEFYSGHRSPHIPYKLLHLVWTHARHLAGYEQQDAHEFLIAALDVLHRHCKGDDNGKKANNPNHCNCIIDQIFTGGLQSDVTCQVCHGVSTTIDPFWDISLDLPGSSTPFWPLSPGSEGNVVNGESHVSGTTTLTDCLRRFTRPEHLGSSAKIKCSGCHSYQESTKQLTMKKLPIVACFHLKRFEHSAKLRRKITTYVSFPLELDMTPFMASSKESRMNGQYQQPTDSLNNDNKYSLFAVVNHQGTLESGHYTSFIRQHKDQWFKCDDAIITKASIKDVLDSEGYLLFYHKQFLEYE
In short: as §1

USP24 = USP24 (UniProt Q9UPU5)
USP24, sequence (Q9UPU5 whole entry): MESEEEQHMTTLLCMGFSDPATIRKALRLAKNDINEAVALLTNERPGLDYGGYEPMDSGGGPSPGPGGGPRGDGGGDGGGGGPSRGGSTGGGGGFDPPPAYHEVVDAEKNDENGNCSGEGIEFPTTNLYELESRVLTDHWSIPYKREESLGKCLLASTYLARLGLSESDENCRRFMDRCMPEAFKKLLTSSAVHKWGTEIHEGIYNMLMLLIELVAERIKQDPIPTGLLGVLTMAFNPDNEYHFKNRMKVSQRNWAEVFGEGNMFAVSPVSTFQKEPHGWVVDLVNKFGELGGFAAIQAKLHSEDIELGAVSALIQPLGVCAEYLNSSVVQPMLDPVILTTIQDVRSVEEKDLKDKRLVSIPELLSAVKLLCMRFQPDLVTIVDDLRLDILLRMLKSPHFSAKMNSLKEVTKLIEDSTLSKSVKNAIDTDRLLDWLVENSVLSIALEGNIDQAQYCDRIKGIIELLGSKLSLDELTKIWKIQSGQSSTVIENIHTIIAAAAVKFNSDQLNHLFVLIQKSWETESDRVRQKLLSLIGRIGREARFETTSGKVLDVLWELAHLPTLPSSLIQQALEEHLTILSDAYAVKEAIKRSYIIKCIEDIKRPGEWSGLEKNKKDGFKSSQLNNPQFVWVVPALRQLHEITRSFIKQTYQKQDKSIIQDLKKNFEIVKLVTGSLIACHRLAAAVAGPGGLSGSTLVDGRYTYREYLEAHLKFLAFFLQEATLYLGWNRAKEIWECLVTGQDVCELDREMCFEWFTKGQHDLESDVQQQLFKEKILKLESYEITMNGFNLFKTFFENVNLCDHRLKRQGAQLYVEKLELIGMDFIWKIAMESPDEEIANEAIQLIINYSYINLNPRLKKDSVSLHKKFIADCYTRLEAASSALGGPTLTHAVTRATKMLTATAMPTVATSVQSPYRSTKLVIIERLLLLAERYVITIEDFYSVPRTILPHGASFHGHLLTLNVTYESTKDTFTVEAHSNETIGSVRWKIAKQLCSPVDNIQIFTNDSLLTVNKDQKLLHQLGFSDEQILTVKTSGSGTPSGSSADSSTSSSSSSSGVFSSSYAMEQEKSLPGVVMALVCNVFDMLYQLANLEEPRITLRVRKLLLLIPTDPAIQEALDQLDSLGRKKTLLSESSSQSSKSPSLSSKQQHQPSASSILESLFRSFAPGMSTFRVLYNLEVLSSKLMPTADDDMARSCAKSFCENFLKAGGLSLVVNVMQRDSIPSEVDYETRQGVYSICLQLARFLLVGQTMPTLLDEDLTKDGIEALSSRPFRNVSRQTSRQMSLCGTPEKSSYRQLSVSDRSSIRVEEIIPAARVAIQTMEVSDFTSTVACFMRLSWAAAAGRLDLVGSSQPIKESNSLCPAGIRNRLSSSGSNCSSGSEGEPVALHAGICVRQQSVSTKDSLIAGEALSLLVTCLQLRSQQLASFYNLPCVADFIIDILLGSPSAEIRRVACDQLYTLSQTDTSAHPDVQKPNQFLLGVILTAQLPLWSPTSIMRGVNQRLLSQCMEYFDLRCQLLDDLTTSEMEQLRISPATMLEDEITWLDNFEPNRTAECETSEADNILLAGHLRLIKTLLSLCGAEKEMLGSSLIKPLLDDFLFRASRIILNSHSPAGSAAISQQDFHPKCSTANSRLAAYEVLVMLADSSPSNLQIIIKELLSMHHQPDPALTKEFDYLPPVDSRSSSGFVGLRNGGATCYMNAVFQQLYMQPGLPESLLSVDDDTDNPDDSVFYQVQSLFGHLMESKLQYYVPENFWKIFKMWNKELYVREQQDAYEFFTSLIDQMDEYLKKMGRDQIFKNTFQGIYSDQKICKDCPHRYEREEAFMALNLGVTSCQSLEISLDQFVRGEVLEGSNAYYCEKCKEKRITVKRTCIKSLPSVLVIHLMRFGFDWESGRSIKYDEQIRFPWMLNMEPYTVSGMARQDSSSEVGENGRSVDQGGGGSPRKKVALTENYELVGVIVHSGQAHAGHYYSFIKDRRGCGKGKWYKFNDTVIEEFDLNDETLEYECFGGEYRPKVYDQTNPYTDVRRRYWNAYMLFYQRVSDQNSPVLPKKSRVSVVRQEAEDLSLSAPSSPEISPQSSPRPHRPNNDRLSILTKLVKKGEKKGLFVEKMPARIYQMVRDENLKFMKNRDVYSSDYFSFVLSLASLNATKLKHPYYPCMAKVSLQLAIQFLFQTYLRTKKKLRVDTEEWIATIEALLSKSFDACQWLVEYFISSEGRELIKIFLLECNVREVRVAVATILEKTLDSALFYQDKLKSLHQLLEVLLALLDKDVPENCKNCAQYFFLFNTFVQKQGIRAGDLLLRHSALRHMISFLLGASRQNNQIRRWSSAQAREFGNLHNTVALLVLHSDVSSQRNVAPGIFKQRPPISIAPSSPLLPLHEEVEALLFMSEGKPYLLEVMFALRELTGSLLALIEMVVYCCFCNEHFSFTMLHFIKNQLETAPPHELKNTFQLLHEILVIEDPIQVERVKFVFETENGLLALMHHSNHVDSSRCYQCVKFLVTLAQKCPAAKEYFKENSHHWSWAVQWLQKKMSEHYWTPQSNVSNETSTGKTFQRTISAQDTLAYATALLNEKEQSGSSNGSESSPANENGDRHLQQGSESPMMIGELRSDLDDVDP
In short: as §1

USP25 = biological target: T3, USP25 (UniProt Q9UHP3)
T3 sequence (whole entry): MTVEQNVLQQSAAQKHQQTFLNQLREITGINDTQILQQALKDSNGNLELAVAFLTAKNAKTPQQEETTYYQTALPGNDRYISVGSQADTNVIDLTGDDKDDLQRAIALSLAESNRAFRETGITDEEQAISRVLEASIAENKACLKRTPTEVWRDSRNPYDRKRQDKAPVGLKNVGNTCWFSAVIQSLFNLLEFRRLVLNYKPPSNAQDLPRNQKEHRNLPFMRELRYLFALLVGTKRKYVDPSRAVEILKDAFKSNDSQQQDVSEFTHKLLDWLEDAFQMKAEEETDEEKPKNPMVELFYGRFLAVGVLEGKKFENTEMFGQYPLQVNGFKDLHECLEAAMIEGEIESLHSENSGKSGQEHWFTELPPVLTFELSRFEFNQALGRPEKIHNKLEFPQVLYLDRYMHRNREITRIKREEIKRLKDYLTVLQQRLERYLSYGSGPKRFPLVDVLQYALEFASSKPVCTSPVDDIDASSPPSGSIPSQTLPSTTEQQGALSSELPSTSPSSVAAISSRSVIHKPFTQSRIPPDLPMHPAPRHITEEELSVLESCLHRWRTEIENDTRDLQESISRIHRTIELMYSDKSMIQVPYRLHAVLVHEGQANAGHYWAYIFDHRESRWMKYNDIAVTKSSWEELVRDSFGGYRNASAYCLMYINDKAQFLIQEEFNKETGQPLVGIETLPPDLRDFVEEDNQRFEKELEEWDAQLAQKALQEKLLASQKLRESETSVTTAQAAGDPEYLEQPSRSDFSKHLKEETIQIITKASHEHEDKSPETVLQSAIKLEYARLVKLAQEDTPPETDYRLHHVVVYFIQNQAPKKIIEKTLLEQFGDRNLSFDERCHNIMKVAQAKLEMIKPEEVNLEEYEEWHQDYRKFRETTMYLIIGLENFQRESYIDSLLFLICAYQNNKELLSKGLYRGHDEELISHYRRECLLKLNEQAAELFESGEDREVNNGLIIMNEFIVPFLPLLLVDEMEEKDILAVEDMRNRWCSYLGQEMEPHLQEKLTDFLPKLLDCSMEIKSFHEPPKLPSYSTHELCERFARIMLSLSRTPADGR
In short: as §1

USP28 = biological target: T4, USP28 (UniProt Q96RU2)
T4 sequence (whole entry): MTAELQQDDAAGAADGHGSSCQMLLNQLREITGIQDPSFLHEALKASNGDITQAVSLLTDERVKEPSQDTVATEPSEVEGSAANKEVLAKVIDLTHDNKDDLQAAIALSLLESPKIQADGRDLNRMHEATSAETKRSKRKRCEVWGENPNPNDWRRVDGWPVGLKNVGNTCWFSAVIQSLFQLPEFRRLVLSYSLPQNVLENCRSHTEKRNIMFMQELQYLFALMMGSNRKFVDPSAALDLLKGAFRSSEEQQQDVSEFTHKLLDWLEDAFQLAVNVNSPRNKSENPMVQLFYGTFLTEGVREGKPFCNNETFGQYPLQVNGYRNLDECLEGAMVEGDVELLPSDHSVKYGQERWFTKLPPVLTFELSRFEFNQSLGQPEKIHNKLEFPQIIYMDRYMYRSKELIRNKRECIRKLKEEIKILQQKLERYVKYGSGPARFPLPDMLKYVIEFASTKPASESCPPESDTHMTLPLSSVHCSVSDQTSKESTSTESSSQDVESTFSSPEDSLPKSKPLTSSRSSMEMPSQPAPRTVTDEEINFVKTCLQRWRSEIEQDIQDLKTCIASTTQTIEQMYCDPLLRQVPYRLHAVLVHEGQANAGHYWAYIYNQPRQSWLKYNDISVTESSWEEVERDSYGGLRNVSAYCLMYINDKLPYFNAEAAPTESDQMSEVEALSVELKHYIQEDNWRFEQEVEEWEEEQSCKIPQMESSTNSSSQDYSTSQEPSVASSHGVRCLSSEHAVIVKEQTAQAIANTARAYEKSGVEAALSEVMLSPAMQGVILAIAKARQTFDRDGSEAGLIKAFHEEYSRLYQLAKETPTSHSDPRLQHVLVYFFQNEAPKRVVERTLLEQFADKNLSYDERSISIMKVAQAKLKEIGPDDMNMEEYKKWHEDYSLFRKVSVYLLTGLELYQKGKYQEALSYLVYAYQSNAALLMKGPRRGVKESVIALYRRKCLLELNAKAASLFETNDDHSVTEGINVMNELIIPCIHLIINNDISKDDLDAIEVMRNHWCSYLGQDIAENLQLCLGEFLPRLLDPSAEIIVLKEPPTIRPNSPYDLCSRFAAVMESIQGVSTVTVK
In short: as §1

Measured: log2 ratio of Biotin-Ahx-Ub-VS probe labelling

Cc1nc(CN2CCN(C(=O)CCl)CC2)cs1
inactive: USP19 -0.347 | USP22 -0.169 | USP24 -0.513 | USP25 -0.212 | USP28 -0.543
